Assay results from PubChem BioAssay AID488922 (Johns Hopkins Ion Channel Center, 2010).
About 3,800 (1.2%) of roughly 310,000 compounds were called active.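 Rule for the calls: active = ratio B-score over 3 SD below the library mean, with starting fluorescence within 5 SD of its mean; inactive = the rest, inconclusive results apart.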 The list comes from a sample in which actives are over-represented; it also holds similar structures and randomly drawn compounds.

Target: Potassium channel subfamily K member 9 (Homo sapiens) (UniProt Q9NPC2)
Experiment: KCNK9 potassium channel inhibitors, primary screen, HEK293 cells, thallium flux (AID 488922);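 for B-score: negative B-score means less thallium flux so channel inhibition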
Settings: HEK293 KCNK9, FluxOR thallium flux fluorescence, at 10 µM; stronger effect = lower value

Chain of Potassium channel subfamily K member 9 (Homo sapiens) (Q9NPC2 whole entry, looked up): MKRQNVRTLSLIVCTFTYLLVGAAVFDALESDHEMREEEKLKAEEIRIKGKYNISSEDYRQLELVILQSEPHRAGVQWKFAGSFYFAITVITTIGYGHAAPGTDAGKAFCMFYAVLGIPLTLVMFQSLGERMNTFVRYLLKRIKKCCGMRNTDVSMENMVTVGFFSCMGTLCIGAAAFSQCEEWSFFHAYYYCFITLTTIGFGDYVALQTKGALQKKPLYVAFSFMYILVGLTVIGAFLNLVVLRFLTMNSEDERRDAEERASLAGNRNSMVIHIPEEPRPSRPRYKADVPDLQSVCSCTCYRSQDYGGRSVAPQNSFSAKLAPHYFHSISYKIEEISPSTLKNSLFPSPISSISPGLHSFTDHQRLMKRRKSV

B-score, active:
O=C(CN1C(=O)/C(=C\c2ccccc2F)SC1=S)Nc1nc2ccccc2s1 -7.2
O=C(COC(=O)c1ccccc1NC(=O)c1ccco1)Nc1ccc2c(c1)OC(F)(F)O2 -8.01
Cc1cccc(C(=O)Nc2ccccc2N2CCN(c3ccc(F)cc3)CC2)c1 -9.31
O=C(COC(=O)/C(=C/c1cccs1)c1cccs1)NCc1ccccc1Cl -9.72
COc1cccc(-c2nn(C)c3sc(C(=O)N4CCN(c5ccccc5)CC4)cc23)c1 -9.93
Cc1c(C(=O)N2CCCc3ccccc32)sc2nc(-c3ccccc3)cn12 -6.69
CCOc1ccc(C(C)C)cc1S(=O)(=O)n1nc(C)cc1C -10.1
Cn1nc(C(F)(F)F)c(C(=O)Nc2cccc(C(F)(F)F)c2)c1SCc1ccc(Cl)cc1 -7.25
N#Cc1nc(Cc2cccc3ccccc23)oc1NCc1ccc2c(c1)OCO2 -11.2
COC(=O)Cc1ccc(N(Cc2ccccc2F)S(=O)(=O)c2ccc(Br)cc2)cc1 -6.88
CCCCCCCCCCOC(=O)Cn1c(COc2cccc(OC)c2)[n+](C)c2ccccc21 -17.1
COc1ccccc1N1CCN(c2ncnc3sc(C)c(-c4ccccc4)c23)CC1 -16.5
O=C(CNCCC1=CCCCC1)Nc1ccccc1N1CCCCCC1 -8.91
Cc1ccc(CN(Cc2cccnc2)C(=S)Nc2cc(Cl)ccc2C)cc1 -7.5
O=C(Nc1ccccc1Cl)/C(Cl)=C(\Cl)S(=O)c1ccccc1 (configuration not stated) -6.6
c1ccc(-c2nc(NCc3ccco3)c3ccccc3n2)cc1 -6.58
CCOC(=O)[C@@H]1[C@H]2COc3ccc(Br)cc3[C@H]2N2C(=O)N(c3ccc(Cl)cc3)C(=O)[C@@]12C -10.9
CCCOc1ccc2c3c(c(=O)oc2c1OCCC)CCC3 -13.7
N/C(Cc1ccc([N+](=O)[O-])cc1)=N\OC(=O)COc1ccc2ccccc2c1 -7.84
CCC1CCCCN1C(=O)Nc1cccc(NC(=O)N2CCCCC2CC)c1 (configuration not stated) -7.72
O=C(COC(=O)c1c2c(nc3ccccc13)CCCC2)c1ccc(Br)s1 -9.29
O=C1c2ccccc2C2=Nc3ccccc3SC(c3ccccc3F)C12 (configuration not stated) -9.81

B-score, inactive:
COc1ccc(C2(CNC(=O)C(c3ccccc3)c3ccccc3)CCOCC2)cc1OC
COc1cccc(CN2CCNC(=O)C2CC(=O)N(C)CCc2ccccn2)c1 (configuration not stated)
COc1ccc(OC)c(C(c2nnnn2C(C)(C)C)N2CCc3ccccc3C2)c1 (configuration not stated)
COc1ccc(-c2csc3ncnc(N4CCN(S(=O)(=O)c5cccc(F)c5)CC4)c23)cc1
O=C(C1CCN(C2CCN(Cc3ccc4cc(F)ccc4n3)CC2)CC1)N1CCCC1
Cc1ccc(CCNC(=O)c2ccc3nc4ccccc4c(=O)n3c2)cc1
O=c1cc(Cl)c2ccccc2n1-c1ccccc1
CN1CC(=O)N=C1N
COc1ccccc1N1CCN(Cc2cc(OC)c3c(c2)OCO3)CC1
C=C(C)CSc1nc(N)c2c3c(sc2n1)CCC3
O=C(NNS(=O)(=O)c1ccc(F)cc1)c1ccc([N+](=O)[O-])cc1Cl
O=C(CN1C(=O)c2ccccc2C1=O)NCc1ccc(C(=O)O)cc1
CC(NCC(=O)Nc1cc(Cl)cc(Cl)c1)c1ccccc1 (configuration not stated)
CC1=C(C(=O)OC(C)(C)C)C(c2ccc(Br)cc2)NC(=O)N1CCCC(=O)O (configuration not stated)
Cc1c(C(=O)N2CC(C)OC(C)C2)sc2nc(-c3ccccc3)cn12 (configuration not stated)
c1coc(CNc2ncnc3ccccc23)c1
Cc1ccc(C2(C)NC(=O)N(CC(=O)Nc3ccccc3C(=O)N3CCCCC3)C2=O)cc1 (configuration not stated)
COc1ccc(-c2nc3cc([N+](=O)[O-])ccc3o2)cc1OC
Cc1cc(C)nc(SCC(=O)c2ccc(Cl)cc2)n1
O=C(c1cccc([N+](=O)[O-])c1)N1CCN(Cc2ccccc2)CC1
COc1ccc(C2CC(c3cccs3)=NN2C(=O)CCC(=O)O)cc1OC (configuration not stated)
Cc1cc(=O)[nH]c(N/N=C/c2ccc3c(c2)OCCO3)n1
O=C(N/N=C/c1cccnc1)c1cc2ccccc2cc1O
O=P(O)(CN1CCCCCC1)C1Cc2ccccc2C1
COc1cccc(-c2coc3cc4oc(=O)c(CC(=O)O)c(C)c4cc23)c1
CCCCC(C(=O)NC(C)(C)C)N(Cc1ccccc1)C(=O)c1snc(C(N)=O)c1N (configuration not stated)
COC(=O)C1=C(Nc2ccc(OC)cc2)C=C(C)C(C(=O)OC)C1c1ccc(C)cc1 (configuration not stated)
CC1(c2ccccc2)CC(C)(C)N(C(=O)c2cc([N+](=O)[O-])cc([N+](=O)[O-])c2)c2ccccc21 (configuration not stated)
Cc1ccc(N2C(=O)C(NC(=O)c3c(F)cccc3F)(C(F)(F)F)C3=C2CC(C)(C)CC3=O)cc1 (configuration not stated)
COc1ccc(NC(=O)C(CC(C)C)NS(=O)(=O)c2ccc3c(c2)CCN3C(C)=O)cc1OC (configuration not stated)
O=C(C1CC1)N1CCN=C1SCc1ccc(Cl)cc1
CC(=O)Nc1ccc(S(=O)(=O)NC(C)C(=O)OCC(=O)NC2CCCC2)cc1 (configuration not stated)
C/C=N/NC(=O)CCCC(=O)N/N=C/C
NC(=O)C1=C[C@@H](c2csc3ccccc23)C[C@@H](OCc2ccc(CO)cc2)O1
CC(C)c1ccc2c(c1)c(SC(C)(C)C)c(CC(C)(C)C(=O)O)n2Cc1ccc(Cl)cc1
O=C(COc1ccc([N+](=O)[O-])cc1Cl)Nn1cnnc1
Cc1ccc(SCC2=NNC(=O)C2)cc1
Cc1ccc(C(=O)N/C(=C\c2ccc(F)cc2)C(=O)NCCN2CCOCC2)cc1
CCn1c(SCC(=O)Nc2cc(C)c(Cl)cc2OC)nnc1-c1ccco1
COc1ccc2[nH]c(=O)c(C3c4cc(OC)c(OC)cc4CCN3C(=O)c3ccco3)cc2c1 (configuration not stated)
Cc1cccc(C)c1NC(=S)N(Cc1cccnc1)Cc1ccccc1Cl
COc1ccc(C(=O)NC2(C(F)(F)F)NC(=O)N(CCCc3ccccc3)C2=O)c(OC)c1OC (configuration not stated)
Cc1ccc(S(=O)(=O)c2c(COC(=O)c3cccc(Cl)c3)c(-c3ccccc3)nn2C)cc1
O=C(CN1CCCCCC1)Nc1ccc(S(=O)(=O)N2CCCCC2)cc1
Cc1ccc(CCN2CC(C(=O)NCCc3ccccc3)CC2=O)cc1 (configuration not stated)
COc1ccc(OC)c(C(=O)c2coc3ccc(O)c(CN4CCOCC4)c23)c1
CCc1ccccc1NC1c2ccccc2C(=O)N1c1cccnc1 (configuration not stated)
COc1ccc2occ(C(=O)c3ccc(N=C(C)N(C)C)cc3)c2c1
Cc1cc(C)c(C)c(S(=O)(=O)N2CCN(C(=O)c3ccc4c(=O)n5c(nc4c3)CCC5)CC2)c1C
Cc1ccc(S(=O)(=O)NC(C)C(=O)NCc2ccc(Cl)cc2)cc1 (configuration not stated)
C#CC(C)(C)NC(=O)c1cnc(-c2ccccc2)nc1-c1ccccc1
Cc1onc(-c2ccccc2Cl)c1C(=O)N(Cc1ccc(N(C)C)cc1)C(C)C
CCC1(C)Cc2c(sc3nc(SC)nc(N)c23)CO1 (configuration not stated)
C=CCOc1ccc(C(=O)Nc2ccccc2C(=O)N2CCCC2)cc1
CCOc1ccc(NC(=O)N(CC(C)C)CC(C)C)cc1
COc1cccc(CNS(=O)(=O)c2ccc3c(c2)CC(C)N3C(=O)C2CCC2)c1 (configuration not stated)
COc1ccc(C2=NN(c3ccccc3)C(c3cccs3)C2)cc1 (configuration not stated)
CCC(C)(C)n1nnnc1C(c1ccc(OC)c(OC)c1)N1CCN(C(=O)c2ccco2)CC1 (configuration not stated)
CC(C)CCNC(=O)CN(C(=O)Cn1nnc(-c2ccc(F)cc2)n1)C1CCCC1
O=C(O)c1ccccc1C(=O)Nc1ccccc1[N+](=O)[O-]
Cc1cc2ccccn2c1C(=O)c1cccc(S(=O)(=O)N2CCOCC2)c1
Cc1cccc(C(=O)Nc2ccc(C(=O)N/N=C/c3cccc(C)n3)cc2)c1
CCOc1ccccc1N1CCN(C(=S)Nc2ccc(S(N)(=O)=O)cc2)CC1
CCCc1cc(=O)oc2cc(OCC(=O)Nc3ccc(CN4CCOCC4)cc3)c(Cl)cc12
O=C1CCN(Cc2ccc([N+](=O)[O-])cc2)CCN1[C@H](CO)Cc1ccccc1
CN(c1ccc(OCC(=O)O)cc1)S(=O)(=O)c1ccc2ccccc2c1
O=C(CN1CCN(Cc2ccccc2)CC1)Nc1ccc(F)c(F)c1
O=C(Oc1ccccc1C(=S)N1CCCCC1)c1cc([N+](=O)[O-])cc([N+](=O)[O-])c1
Cc1cc(=O)[nH]c(Nc2cccc(Br)c2)n1
CCc1ccccc1NC(=O)CCOc1ccccc1
O=C(CN1C(=O)/C(=C/c2ccccc2F)Sc2ccccc21)NCc1cccnc1
CCOC(=O)C1=C(C)N=C2c3ccccc3C(=O)C2C1c1ccc(Br)cc1 (configuration not stated)
COc1cc(NC(=O)c2ccccc2)c(OC)cc1NC(=O)Cc1ccccc1
CC(C)(C)n1nnnc1C(c1ccc(Cl)cc1)N1CCSCC1 (configuration not stated)
COc1ccc(-c2csc(-c3cccs3)n2)cc1OC
CCOc1cc(C)c(Cl)cc1S(=O)(=O)n1nnc2ccccc21
COc1ccc(/C=C2\CCCC3C2=NN(C(=O)c2scnc2C)C3c2ccc(OC)cc2)cc1 (configuration not stated)
COc1cccc(NC(=O)CN2CCN(c3nc(-c4cccc(OC)c4)cs3)CC2)c1
O=C(NCc1ccncc1)c1ccc(NS(=O)(=O)c2cccc([N+](=O)[O-])c2)cc1
CNC(=O)C(=O)N/N=C/c1ccccn1
Cc1ccc(C(=O)Cc2nnc(C)s2)cc1
CCCc1nc2c(c(=O)c3ccccc3n2C)c(=O)n1-c1cc(C)cc(C)c1
COc1ccc(C2Nc3ccccc3C(=O)N2c2ccc(F)cc2)cc1Cn1nnc2ccccc21 (configuration not stated)
CC(=O)c1ccc(NC(=O)CCNS(=O)(=O)c2cc(Br)cnc2N)cc1
COc1ccc(-c2n[nH]c(C)c2-c2ccccc2OC)c(O)c1
Cc1ccc2nc(SCC(=O)N3CCN(c4ccccc4)CC3)nc(=O)n2c1
O=C(CCC1CCCC1)N=C1SC2CS(=O)(=O)CC2N1Cc1ccccc1 (configuration not stated)
CNc1ccc([N+](=O)[O-])cc1C(=O)O
O=C(NCCc1ccc(Cl)cc1Cl)c1cc([N+](=O)[O-])c[nH]c1=O
Cc1nn(C)c(C)c1C(C)NC(=O)c1ccc(OC2CCN(Cc3ccccn3)CC2)cc1 (configuration not stated)
Cc1cc(C)c2cc(CN(Cc3nnnn3Cc3ccc(F)cc3)C3CCCC3)c(=O)[nH]c2c1
Cc1cccc2[nH]c(CN(C)C(=O)C3CCC(=O)N(CCc4ccccc4)C3)nc12 (configuration not stated)
CC(/C=N/NC(=O)c1ccncc1)=C\c1ccco1
CC(C)(C)c1ccc(CN2C(=O)c3ccccc3S2(=O)=O)cc1
CC1CCCN(CC(=O)Nc2cc(Cl)ccc2Oc2ccccc2)C1 (configuration not stated)
